Experimental data: the supplement of paper PMC8728848
The full list was thinned out, with the strongest signals kept by preference.

B1: AICL (Homo sapiens), Q92478 (protein)
chain: MMTKHKKCFIIVGVLITTNIITLIVKLTRDSQSLCPYDWIGFQNKCYYFSKEEGDWNSSKYNCSTQHADLTIIDNIEEMNFLRRYKCSSDHWIGLKMAKNRTGQWVDGATFTKSFGMRGSEGCAYLSDDGAATARCYTERKWICRKRIH
B2: Clec49 (Caenorhabditis elegans) (protein)
chain: MTRLTLLLFGLLGAATAQTCNTGGIYNEQFNRCYQYFTAPAQFSFAEQQCNLLGGHLASVQNGQENALLQSNAANSFKRSNYSDYWIGATDLETSGTWKWTDPSVTFDYSNWQLGEPQSGSDCAIQDKGDGTWSAIGCTSYRPYVCVTPVIMTATCPPITTPIPTTCPTPAPCPIKQCVPSCDQGWTYFSPTDFCYRVYHGEKFNDAEASCVLLGGHLASIHSLTENTFVNNIASCGIKEGKYEHLAWIGMRKVGQDWVWTDGTPSDYFNWAPKQPDNPKKELCVQTAPDLSHDKWYENWNNLECNEVMRAYICKKASIHN

Experiments:
Test in all cases: glycan array binding signal (z-score within array); higher = stronger binding
Details in all cases: glycan notation: IUPAC condensed, linker removed
[1] = target: Fuc(a1-2)Gal(b1-4)[Fuc(a1-3)]GlcNAc(b1-3)Gal(b1-4)[Fuc(a1-3)]GlcNAc
How it was run: (§1)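 The Consortium for Functional Glycomics database supplied 3228 glycan arrays, of which those lacking an available protein sequence were dropped. The binding signal, a within-array Z-score, was averaged across arrays of the same protein sequence and across linkers. Negative scores can be read as non-binding.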

Fuc(a1-2)[Gal(a1-3)]Gal = target: Fuc(a1-2)[Gal(a1-3)]Gal
How it was run: as §1

[2] = target: Fuc(a1-2)[GalNAc(a1-3)]Gal(b1-4)Glc
How it was run: as §1

[3] = target: Fuc(a1-3)[Gal(b1-4)]GlcNAc
How it was run: as §1

Fuc(b1-3)GlcNAc = target: Fuc(b1-3)GlcNAc
How it was run: as §1

Gal(a1-3)Gal = target: Gal(a1-3)Gal
How it was run: as §1

[4] = target: Gal(b1-3)[Neu5Ac(a2-6)]GalNAc
How it was run: as §1

[5] = target: Gal(b1-3)[Neu5Ac(a2-6)]GlcNAc(b1-6)Gal(b1-4)Glc
How it was run: as §1

[6] = target: Gal(b1-4)GlcNAc(b1-3)Gal(b1-4)GlcNAc
How it was run: as §1

Gal3S6S(b1-4)GlcNAc6S = target: Gal3S6S(b1-4)GlcNAc6S
How it was run: as §1

[7] = target: GalNAc(b1-3)Gal(a1-4)Gal(b1-4)GlcNAc
How it was run: as §1

GalNAc(b1-4)GlcNAc = target: GalNAc(b1-4)GlcNAc
How it was run: as §1

Glc(b1-6)Glc = target: Glc(b1-6)Glc
How it was run: as §1

GlcA(b1-3)Gal = target: GlcA(b1-3)Gal
How it was run: as §1

GlcA(b1-6)Gal = target: GlcA(b1-6)Gal
How it was run: as §1

GlcNAc(b1-3)Gal = target: GlcNAc(b1-3)Gal
How it was run: as §1

[8] = target: GlcNAc(b1-3)Gal(b1-4)GlcNAc(b1-3)Gal(b1-4)GlcNAc
How it was run: as §1

Kdn(a2-3)Gal(b1-4)GlcNAc = target: Kdn(a2-3)Gal(b1-4)GlcNAc
How it was run: as §1

Man(b1-4)GlcNAc = target: Man(b1-4)GlcNAc
How it was run: as §1

[9] = target: Neu5Ac(a2-3)Gal(b1-3)[Fuc(a1-4)]GlcNAc
How it was run: as §1

[10] = target: Neu5Ac(a2-3)Gal(b1-4)GlcNAc(b1-3)Gal(b1-4)GlcNAc(b1-3)Gal(b1-4)GlcNAc
How it was run: as §1

[11] = target: Neu5Ac(a2-3)[GalNAc(b1-4)]Gal(b1-4)GlcNAc
How it was run: as §1

Neu5Ac(a2-8)Neu5Ac = target: Neu5Ac(a2-8)Neu5Ac
How it was run: as §1

[12] = target: Neu5Gc(a2-3)Gal(b1-3)[Fuc(a1-4)]GlcNAc
How it was run: as §1

[13] = target: Neu5Gc(a2-3)Gal(b1-4)GlcNAc
How it was run: as §1

[14] = target: Neu5Gc(a2-6)Gal(b1-4)GlcNAc
How it was run: as §1

[15] = target: Neu5Ac(a2-3)Gal(b1-3)GalNAc(b1-4)[Neu5Ac(a2-8)Neu5Ac(a2-3)]Gal(b1-4)Glc
How it was run: as §1

[16] = target: Neu5Ac(a2-3)Gal(b1-3)GlcNAc(b1-2)[Neu5Ac(a2-3)Gal(b1-3)GlcNAc(b1-4)]Man(a1-6)[Neu5Ac(a2-3)Gal(b1-3)GlcNAc(b1-2)Man(a1-3)]Man(b1-4)GlcNAc(b1-4)GlcNAc
How it was run: as §1

[17] = target: Neu5Ac(a2-3)Gal(b1-4)GlcNAc(b1-3)Gal(b1-4)GlcNAc(b1-2)Man(a1-3)[Neu5Ac(a2-3)Gal(b1-4)GlcNAc(b1-3)Gal(b1-4)GlcNAc(b1-2)Man(a1-6)]Man(b1-4)GlcNAc(b1-4)GlcNAc
How it was run: as §1

[18] = target: Neu5Ac(a2-3)Gal(b1-4)GlcNAc(b1-3)Gal(b1-4)GlcNAc(b1-3)Gal(b1-4)GlcNAc(b1-2)Man(a1-3)[Neu5Ac(a2-3)Gal(b1-4)GlcNAc(b1-3)Gal(b1-4)GlcNAc(b1-3)Gal(b1-4)GlcNAc(b1-2)Man(a1-6)]GalNAc
How it was run: as §1

[19] = target: Neu5Ac(a2-3)Gal(b1-4)[Fuc(a1-3)]GlcNAc(b1-3)GalNAc
How it was run: as §1

[20] = target: Neu5Ac(a2-3)[GalNAc(b1-4)]Gal(b1-4)Glc
How it was run: as §1

[21] = target: Neu5Ac(a2-6)Gal(b1-4)GlcNAc(b1-2)[Neu5Ac(a2-6)Gal(b1-4)GlcNAc(b1-6)]Man(a1-6)[Neu5Ac(a2-6)Gal(b1-4)GlcNAc(b1-2)Man(a1-3)][GlcNAc(b1-4)]Man(b1-4)GlcNAc(b1-4)GlcNAc
How it was run: as §1

[22] = target: Neu5Ac(a2-6)Gal(b1-4)GlcNAc(b1-3)Gal(b1-4)GlcNAc
How it was run: as §1

[23] = target: Neu5Ac(a2-6)Gal(b1-4)GlcNAc(b1-3)Gal(b1-4)GlcNAc(b1-3)Gal(b1-4)GlcNAc(b1-2)Man(a1-3)[Neu5Ac(a2-6)Gal(b1-4)GlcNAc(b1-3)Gal(b1-4)GlcNAc(b1-3)Gal(b1-4)GlcNAc(b1-2)Man(a1-6)]GalNAc
How it was run: as §1

[24] = target: Neu5Ac(a2-6)Gal(b1-4)GlcNAc(b1-3)Gal(b1-4)GlcNAc(b1-3)[Neu5Ac(a2-6)Gal(b1-4)GlcNAc(b1-3)Gal(b1-4)GlcNAc(b1-6)]GalNAc
How it was run: as §1

[25] = target: Neu5Ac(a2-6)Gal(b1-4)GlcNAc(b1-3)Gal(b1-4)[Fuc(a1-3)]GlcNAc(b1-3)Gal(b1-4)[Fuc(a1-3)]GlcNAc
How it was run: as §1

[26] = target: Neu5Ac(a2-8)Neu5Ac(a2-3)Gal(b1-4)Glc
How it was run: as §1

[27] = target: Neu5Ac(a2-8)Neu5Ac(a2-3)[GalNAc(b1-4)]Gal(b1-4)Glc
How it was run: as §1

| Binder | glycan array binding signal (z-score) [1] | glycan array binding signal (z-score) (Fuc(a1-2)[Gal(a1-3)]Gal) | glycan array binding signal (z-score) [2] | glycan array binding signal (z-score) [3] | glycan array binding signal (z-score) (Fuc(b1-3)GlcNAc) | glycan array binding signal (z-score) (Gal(a1-3)Gal) | glycan array binding signal (z-score) [4] | glycan array binding signal (z-score) [5] | glycan array binding signal (z-score) [6] | glycan array binding signal (z-score) (Gal3S6S(b1-4)GlcNAc6S) | glycan array binding signal (z-score) [7] | glycan array binding signal (z-score) (GalNAc(b1-4)GlcNAc) | glycan array binding signal (z-score) (Glc(b1-6)Glc) | glycan array binding signal (z-score) (GlcA(b1-3)Gal) | glycan array binding signal (z-score) (GlcA(b1-6)Gal) | glycan array binding signal (z-score) (GlcNAc(b1-3)Gal) | glycan array binding signal (z-score) [8] | glycan array binding signal (z-score) (Kdn(a2-3)Gal(b1-4)GlcNAc) | glycan array binding signal (z-score) (Man(b1-4)GlcNAc) | glycan array binding signal (z-score) [9] | glycan array binding signal (z-score) [10] | glycan array binding signal (z-score) [11] | glycan array binding signal (z-score) (Neu5Ac(a2-8)Neu5Ac) | glycan array binding signal (z-score) [12] | glycan array binding signal (z-score) [13] | glycan array binding signal (z-score) [14] | glycan array binding signal (z-score) [15] | glycan array binding signal (z-score) [16] | glycan array binding signal (z-score) [17] | glycan array binding signal (z-score) [18] | glycan array binding signal (z-score) [19] | glycan array binding signal (z-score) [20] | glycan array binding signal (z-score) [21] | glycan array binding signal (z-score) [22] | glycan array binding signal (z-score) [23] | glycan array binding signal (z-score) [24] | glycan array binding signal (z-score) [25] | glycan array binding signal (z-score) [26] | glycan array binding signal (z-score) [27] |
| --- | --- | --- | --- | --- | --- | --- | --- | --- | --- | --- | --- | --- | --- | --- | --- | --- | --- | --- | --- | --- | --- | --- | --- | --- | --- | --- | --- | --- | --- | --- | --- | --- | --- | --- | --- | --- | --- | --- | --- |
| B1 | -0.049 | -0.508 | -0.265 | -0.169 | -0.469 | -0.224 | -0.085 | -0.359 | -0.439 | 5.26 | -0.363 | -0.322 | -0.395 | 5.65 | 4.6 | -0.329 | -0.374 | 2.06 | -0.401 | -0.312 | -0.415 | -0.3 | 0.384 | -0.323 | 0.329 | -0.267 |  |  |  |  |  |  |  |  |  |  |  |  |  |
| B2 |  |  |  |  |  |  |  |  |  |  |  |  |  |  |  |  |  |  |  |  |  |  |  |  |  |  | -0.511 | 3.69 | 2.19 | 5.23 | 14.5 | -0.075 | 0.372 | -0.634 | 0.32 | 2.58 | 0.181 | -0.326 | -0.424 |
